# Experimental data: PMC7862700, “An all-to-all approach to the identification of sequence-specific readers for epigenetic DNA modifications on cytosine”
# Legend:
# Test in all cases: DAPPL (digital affinity profiling via proximity ligation, sequencing); 10 mM Tris-HCl pH 7.5, 50 mM NaCl, 1 mM DTT, 4% glycerol, room temperature, 30 min; GST-TFs on glutathione beads, 16-mer random dsDNA library, 0.1% formaldehyde crosslink after washing; high values mean tight binding
# FEV = target: T1, FEV (Homo sapiens, UniProt Q99581 1-238); settings: protein: recombinant; tags: N-terminal GST; dsDNA, one strand shown
# T1 sequence: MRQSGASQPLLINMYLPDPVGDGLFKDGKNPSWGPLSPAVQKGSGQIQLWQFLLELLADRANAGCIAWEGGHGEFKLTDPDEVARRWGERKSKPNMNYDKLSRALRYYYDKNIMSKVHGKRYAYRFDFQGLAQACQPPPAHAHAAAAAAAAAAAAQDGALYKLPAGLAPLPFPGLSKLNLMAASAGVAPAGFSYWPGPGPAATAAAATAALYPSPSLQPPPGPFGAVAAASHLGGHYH
# In short: (§1)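 Beads coated with glutathione captured GST-fused human transcription factors that had been expressed in yeast, and the factors were then given DNA barcodes and pooled with a tag-only sample. The pools were incubated with 200 nmole of a random double-stranded 16-mer DNA library in Tris/NaCl/DTT/glycerol buffer for 30 min at room temperature, washed, crosslinked with 0.1% formaldehyde and proximity-ligated with BsaI/T4 ligase at 37 °C for 1 h. PCR amplification and Illumina NextSeq500 sequencing came last. Binding signal is each hexamer's read frequency for a factor divided by its frequency for the tag-only sample.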
# ETV5 = ETV5 (Homo sapiens, UniProt P41161 1-510); settings: protein: recombinant; tags: N-terminal GST; dsDNA, one strand shown
# Chain of ETV5 (P41161 whole entry): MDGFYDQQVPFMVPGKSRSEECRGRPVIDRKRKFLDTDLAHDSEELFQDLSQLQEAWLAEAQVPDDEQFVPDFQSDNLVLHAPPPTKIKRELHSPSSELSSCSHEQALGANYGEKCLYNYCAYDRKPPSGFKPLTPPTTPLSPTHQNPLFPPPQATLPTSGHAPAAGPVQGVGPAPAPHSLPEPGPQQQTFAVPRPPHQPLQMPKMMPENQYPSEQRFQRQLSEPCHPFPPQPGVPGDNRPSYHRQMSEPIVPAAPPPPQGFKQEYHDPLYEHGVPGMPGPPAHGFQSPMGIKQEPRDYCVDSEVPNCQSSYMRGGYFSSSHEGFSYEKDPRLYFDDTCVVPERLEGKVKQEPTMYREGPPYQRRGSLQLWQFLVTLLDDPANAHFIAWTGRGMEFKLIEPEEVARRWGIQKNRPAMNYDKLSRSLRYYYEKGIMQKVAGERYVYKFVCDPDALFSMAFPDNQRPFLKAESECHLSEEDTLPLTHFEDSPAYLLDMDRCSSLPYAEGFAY
# In short: as §1
# HSF1 = HSF1 (Homo sapiens, UniProt Q00613 1-529); settings: protein: recombinant; tags: N-terminal GST; chain copies: 3; dsDNA, one strand shown
# Chain of HSF1 (Q00613 whole entry): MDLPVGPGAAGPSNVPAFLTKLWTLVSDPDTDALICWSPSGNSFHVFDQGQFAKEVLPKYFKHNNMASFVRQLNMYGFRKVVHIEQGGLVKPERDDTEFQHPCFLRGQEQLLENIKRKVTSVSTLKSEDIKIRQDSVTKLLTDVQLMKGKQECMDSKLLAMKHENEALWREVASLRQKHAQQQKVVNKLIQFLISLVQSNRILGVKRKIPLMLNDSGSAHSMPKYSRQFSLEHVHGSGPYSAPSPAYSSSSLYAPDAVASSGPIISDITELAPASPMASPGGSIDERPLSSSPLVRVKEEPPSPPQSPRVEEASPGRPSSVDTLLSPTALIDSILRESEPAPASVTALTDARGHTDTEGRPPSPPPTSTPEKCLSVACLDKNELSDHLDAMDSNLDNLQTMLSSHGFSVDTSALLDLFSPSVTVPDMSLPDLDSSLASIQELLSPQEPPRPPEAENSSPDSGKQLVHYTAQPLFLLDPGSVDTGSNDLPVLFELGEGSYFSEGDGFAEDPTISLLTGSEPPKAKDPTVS
# In short: as §1
# SPIC = target: T2, SPIC (Homo sapiens, UniProt Q8N5J4 1-248); settings: protein: recombinant; tags: N-terminal GST; dsDNA, one strand shown
# T2 sequence: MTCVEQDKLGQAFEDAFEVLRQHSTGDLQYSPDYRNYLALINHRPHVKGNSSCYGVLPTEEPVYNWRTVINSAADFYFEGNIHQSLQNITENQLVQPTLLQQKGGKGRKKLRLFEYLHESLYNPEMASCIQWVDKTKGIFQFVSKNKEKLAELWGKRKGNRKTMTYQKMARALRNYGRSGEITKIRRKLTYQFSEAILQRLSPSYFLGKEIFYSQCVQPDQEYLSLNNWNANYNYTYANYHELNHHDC
# In short: as §1
# ELF4 = ELF4 (Homo sapiens, UniProt Q99607 1-663); settings: protein: recombinant; tags: N-terminal GST; dsDNA, one strand shown
# Chain of ELF4 (Q99607 whole entry): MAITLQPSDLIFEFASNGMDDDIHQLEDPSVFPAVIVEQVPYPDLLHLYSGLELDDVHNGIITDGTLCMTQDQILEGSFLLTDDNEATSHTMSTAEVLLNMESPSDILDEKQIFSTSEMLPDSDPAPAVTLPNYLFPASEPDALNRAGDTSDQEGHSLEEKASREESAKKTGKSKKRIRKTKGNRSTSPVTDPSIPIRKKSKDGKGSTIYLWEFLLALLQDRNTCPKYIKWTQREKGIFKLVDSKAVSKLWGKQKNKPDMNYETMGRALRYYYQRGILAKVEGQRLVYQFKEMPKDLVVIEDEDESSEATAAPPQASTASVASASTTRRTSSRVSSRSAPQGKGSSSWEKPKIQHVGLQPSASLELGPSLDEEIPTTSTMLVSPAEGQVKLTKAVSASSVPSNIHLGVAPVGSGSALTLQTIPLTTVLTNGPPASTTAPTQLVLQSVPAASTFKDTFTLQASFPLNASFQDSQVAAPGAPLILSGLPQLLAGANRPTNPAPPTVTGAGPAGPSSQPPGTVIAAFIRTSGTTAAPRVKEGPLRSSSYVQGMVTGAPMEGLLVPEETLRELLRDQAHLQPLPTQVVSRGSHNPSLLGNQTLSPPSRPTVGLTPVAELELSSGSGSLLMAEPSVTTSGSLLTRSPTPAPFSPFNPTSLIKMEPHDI
# In short: as §1
# ELK4 = target: T3, ELK4 (Homo sapiens, UniProt P28324-2 1-405); settings: protein: recombinant; tags: N-terminal GST; dsDNA, one strand shown
# T3 sequence: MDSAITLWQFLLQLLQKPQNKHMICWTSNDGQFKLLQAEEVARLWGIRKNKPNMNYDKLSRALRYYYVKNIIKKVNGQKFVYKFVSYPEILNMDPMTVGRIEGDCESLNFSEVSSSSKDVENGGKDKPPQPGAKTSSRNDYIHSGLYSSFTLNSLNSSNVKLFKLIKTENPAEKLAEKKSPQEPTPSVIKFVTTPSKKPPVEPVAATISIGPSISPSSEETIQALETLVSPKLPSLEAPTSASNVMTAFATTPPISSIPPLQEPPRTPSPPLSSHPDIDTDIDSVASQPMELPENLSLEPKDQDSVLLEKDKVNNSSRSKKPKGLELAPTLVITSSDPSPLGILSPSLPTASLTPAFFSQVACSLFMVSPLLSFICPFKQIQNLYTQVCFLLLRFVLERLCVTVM
# In short: as §1
# ETV2 = target: T4, ETV2 (Homo sapiens, UniProt O00321 1-342); settings: protein: recombinant; tags: N-terminal GST; dsDNA, one strand shown
# T4 sequence: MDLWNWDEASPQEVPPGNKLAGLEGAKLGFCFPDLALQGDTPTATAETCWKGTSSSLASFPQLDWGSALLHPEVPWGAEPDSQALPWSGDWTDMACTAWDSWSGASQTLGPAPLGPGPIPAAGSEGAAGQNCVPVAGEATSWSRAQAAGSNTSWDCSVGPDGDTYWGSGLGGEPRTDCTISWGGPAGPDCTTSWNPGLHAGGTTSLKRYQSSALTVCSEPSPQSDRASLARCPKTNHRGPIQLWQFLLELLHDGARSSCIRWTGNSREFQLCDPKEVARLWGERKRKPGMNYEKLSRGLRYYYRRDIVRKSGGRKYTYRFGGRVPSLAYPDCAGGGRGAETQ
# In short: as §1
# ELF3 = target: T5, ELF3 (Homo sapiens, UniProt P78545 1-371); settings: protein: recombinant; tags: N-terminal GST; dsDNA, one strand shown
# T5 sequence: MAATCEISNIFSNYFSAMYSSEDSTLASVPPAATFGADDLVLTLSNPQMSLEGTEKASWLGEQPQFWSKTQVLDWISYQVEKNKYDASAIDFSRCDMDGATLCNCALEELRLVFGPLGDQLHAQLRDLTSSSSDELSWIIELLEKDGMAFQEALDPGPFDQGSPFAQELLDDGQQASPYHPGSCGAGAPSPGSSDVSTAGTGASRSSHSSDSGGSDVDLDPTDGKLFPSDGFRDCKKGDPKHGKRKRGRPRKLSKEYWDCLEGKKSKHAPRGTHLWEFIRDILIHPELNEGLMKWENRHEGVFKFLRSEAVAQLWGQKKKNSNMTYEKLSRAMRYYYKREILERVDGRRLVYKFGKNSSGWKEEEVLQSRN
# In short: as §1
# CRX = CRX (Homo sapiens, UniProt O43186 1-299); settings: protein: recombinant; tags: N-terminal GST; dsDNA, one strand shown
# Chain of CRX (O43186 whole entry): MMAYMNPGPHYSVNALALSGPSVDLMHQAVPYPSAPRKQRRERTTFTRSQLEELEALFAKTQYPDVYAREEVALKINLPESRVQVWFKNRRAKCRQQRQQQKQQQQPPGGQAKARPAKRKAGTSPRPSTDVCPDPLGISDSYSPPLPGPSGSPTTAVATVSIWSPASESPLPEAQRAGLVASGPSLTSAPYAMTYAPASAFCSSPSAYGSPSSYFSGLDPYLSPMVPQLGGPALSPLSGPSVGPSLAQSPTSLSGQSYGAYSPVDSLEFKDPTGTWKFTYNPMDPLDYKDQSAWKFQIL
# In short: as §1
# ETV1 = ETV1 (Homo sapiens, UniProt P50549 1-477); settings: protein: recombinant; tags: N-terminal GST; dsDNA, one strand shown
# Chain of ETV1 (P50549 whole entry): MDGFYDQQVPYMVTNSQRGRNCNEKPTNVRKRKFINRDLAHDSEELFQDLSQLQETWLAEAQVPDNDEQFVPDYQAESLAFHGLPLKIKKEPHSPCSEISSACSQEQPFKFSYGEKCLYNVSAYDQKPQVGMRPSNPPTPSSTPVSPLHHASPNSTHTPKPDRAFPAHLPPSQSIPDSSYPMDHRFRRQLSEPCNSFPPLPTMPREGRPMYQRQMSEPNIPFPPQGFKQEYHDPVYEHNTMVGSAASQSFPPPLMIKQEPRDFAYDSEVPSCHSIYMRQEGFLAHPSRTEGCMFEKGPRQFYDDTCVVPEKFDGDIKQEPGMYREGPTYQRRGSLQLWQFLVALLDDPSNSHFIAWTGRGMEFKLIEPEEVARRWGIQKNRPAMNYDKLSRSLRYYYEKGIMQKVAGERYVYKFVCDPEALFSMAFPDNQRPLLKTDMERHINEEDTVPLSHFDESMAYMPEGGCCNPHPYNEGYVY
# In short: as §1
# ERF = target: T6, ERF (Homo sapiens, UniProt P50548 1-548); settings: protein: recombinant; tags: N-terminal GST; dsDNA, one strand shown
# T6 sequence: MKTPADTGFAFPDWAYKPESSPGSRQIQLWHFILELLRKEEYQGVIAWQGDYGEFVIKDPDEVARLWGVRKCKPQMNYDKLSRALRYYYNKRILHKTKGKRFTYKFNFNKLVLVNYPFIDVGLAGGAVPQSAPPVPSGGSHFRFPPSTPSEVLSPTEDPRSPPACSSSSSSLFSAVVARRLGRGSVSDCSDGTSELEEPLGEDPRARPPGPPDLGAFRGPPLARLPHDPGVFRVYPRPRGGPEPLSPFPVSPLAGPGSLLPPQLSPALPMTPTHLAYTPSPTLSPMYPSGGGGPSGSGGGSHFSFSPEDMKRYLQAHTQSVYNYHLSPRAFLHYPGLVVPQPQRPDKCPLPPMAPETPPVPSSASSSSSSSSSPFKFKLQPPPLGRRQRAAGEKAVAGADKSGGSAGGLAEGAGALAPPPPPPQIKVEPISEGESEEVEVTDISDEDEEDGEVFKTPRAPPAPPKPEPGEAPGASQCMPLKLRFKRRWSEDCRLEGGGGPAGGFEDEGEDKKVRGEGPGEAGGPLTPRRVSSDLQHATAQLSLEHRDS
# In short: as §1
# ETV3L = target: T7, ETV3L (Homo sapiens, UniProt Q6ZN32 1-361); settings: protein: recombinant; tags: N-terminal GST; dsDNA, one strand shown
# T7 sequence: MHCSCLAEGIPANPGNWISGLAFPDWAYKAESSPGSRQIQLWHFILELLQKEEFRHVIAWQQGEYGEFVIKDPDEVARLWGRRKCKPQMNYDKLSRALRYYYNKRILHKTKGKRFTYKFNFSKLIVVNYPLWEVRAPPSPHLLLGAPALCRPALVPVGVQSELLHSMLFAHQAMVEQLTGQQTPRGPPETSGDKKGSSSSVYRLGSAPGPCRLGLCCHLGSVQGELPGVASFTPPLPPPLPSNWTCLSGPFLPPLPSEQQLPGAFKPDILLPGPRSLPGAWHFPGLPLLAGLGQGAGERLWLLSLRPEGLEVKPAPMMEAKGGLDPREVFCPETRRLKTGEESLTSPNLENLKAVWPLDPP
# In short: as §1
# ETS2 = target: T8, ETS2 (Homo sapiens, UniProt P15036 1-469); settings: protein: recombinant; tags: N-terminal GST; dsDNA, one strand shown
# T8 sequence: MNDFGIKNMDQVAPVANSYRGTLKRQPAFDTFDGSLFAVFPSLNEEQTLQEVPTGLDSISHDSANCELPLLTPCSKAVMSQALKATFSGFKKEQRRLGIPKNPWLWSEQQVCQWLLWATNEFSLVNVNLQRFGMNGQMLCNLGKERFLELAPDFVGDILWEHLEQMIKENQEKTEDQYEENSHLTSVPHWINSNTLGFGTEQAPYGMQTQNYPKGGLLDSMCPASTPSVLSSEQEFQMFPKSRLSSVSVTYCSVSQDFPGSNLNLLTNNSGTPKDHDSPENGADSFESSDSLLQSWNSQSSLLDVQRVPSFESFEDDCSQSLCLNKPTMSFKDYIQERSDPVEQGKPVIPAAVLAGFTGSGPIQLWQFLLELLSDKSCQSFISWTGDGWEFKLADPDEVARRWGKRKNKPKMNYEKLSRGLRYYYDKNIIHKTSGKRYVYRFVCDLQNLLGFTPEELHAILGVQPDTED
# In short: as §1
# SPDEF = target: T9, SPDEF (Homo sapiens, UniProt O95238 1-335); settings: protein: recombinant; tags: N-terminal GST; dsDNA, one strand shown
# T9 sequence: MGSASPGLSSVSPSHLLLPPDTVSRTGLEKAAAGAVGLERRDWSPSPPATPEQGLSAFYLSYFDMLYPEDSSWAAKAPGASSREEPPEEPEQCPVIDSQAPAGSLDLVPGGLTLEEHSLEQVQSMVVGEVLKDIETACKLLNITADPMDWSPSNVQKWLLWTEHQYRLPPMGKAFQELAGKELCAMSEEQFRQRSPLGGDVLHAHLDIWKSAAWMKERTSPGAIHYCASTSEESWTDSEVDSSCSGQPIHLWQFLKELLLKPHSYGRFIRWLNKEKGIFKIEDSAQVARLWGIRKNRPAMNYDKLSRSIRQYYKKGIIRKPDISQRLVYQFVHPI
# In short: as §1
# ETV7 = target: T10, ETV7 (Homo sapiens, UniProt Q9Y603 1-341); settings: protein: recombinant; tags: N-terminal GST; dsDNA, one strand shown
# T10 sequence: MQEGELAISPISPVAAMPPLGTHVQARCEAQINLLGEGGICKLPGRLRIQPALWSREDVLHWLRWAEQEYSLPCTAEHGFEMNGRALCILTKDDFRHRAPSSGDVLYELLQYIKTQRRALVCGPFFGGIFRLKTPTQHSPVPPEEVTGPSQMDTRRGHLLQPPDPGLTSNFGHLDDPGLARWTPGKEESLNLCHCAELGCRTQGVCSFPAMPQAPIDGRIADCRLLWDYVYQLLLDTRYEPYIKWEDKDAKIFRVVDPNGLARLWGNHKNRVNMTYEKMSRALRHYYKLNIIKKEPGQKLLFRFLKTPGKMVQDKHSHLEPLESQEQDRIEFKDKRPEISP
# In short: as §1
# ELF5 = target: T11, ELF5 (Homo sapiens, UniProt Q9UKW6-2 1-255); settings: protein: recombinant; tags: N-terminal GST; dsDNA, one strand shown
# T11 sequence: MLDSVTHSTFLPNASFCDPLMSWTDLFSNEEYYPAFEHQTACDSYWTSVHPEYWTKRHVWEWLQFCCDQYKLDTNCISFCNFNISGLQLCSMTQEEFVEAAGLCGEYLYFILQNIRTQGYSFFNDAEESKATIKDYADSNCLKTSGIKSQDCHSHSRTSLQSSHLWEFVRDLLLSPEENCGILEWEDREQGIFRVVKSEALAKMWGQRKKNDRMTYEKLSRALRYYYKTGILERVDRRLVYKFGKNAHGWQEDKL
# In short: as §1
# ETV3 = target: T12, ETV3 (Homo sapiens, UniProt P41162-2 1-143); settings: protein: recombinant; tags: N-terminal GST; dsDNA, one strand shown
# T12 sequence: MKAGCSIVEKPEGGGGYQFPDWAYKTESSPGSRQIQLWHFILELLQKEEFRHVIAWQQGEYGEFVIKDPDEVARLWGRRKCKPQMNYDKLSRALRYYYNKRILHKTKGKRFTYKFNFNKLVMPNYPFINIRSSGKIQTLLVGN
# In short: as §1
# ETV6 = ETV6 (Homo sapiens, UniProt P41212 1-452); settings: protein: recombinant; tags: N-terminal GST; dsDNA, one strand shown
# Chain of ETV6 (P41212 whole entry): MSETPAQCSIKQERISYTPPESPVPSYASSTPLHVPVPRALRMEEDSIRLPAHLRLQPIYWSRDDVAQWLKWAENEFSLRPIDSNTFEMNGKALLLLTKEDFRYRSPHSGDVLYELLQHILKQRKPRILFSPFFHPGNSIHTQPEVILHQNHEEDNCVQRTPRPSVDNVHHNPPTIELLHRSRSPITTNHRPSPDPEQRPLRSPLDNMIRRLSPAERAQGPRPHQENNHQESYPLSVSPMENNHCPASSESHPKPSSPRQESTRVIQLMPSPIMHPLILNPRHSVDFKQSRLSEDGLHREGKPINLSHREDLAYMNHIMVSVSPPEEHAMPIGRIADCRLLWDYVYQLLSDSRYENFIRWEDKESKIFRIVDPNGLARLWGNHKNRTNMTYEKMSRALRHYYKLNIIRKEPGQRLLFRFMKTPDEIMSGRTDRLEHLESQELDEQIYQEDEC
# In short: as §1
sequence,measurement,setting,value
CACATT,binding signal,FEV,"1.18 fold enrichment (6-mer frequency, TF over GST control)"
same,binding signal,ETV5,"1.19 fold enrichment (6-mer frequency, TF over GST control)"
same,binding signal,HSF1,"1.14 fold enrichment (6-mer frequency, TF over GST control)"
same,binding signal,SPIC,"1.26 fold enrichment (6-mer frequency, TF over GST control)"
same,binding signal,ELF4,"1.16 fold enrichment (6-mer frequency, TF over GST control)"
same,binding signal,ELK4,"1.13 fold enrichment (6-mer frequency, TF over GST control)"
same,binding signal,ETV2,"1.28 fold enrichment (6-mer frequency, TF over GST control)"
same,binding signal,ELF3,"1.43 fold enrichment (6-mer frequency, TF over GST control)"
same,binding signal,CRX,"1.06 fold enrichment (6-mer frequency, TF over GST control)"
same,binding signal,ETV1,"1.28 fold enrichment (6-mer frequency, TF over GST control)"
same,binding signal,ERF,"1.33 fold enrichment (6-mer frequency, TF over GST control)"
same,binding signal,ETV3L,"1.17 fold enrichment (6-mer frequency, TF over GST control)"
same,binding signal,ETS2,"1.2 fold enrichment (6-mer frequency, TF over GST control)"
same,binding signal,SPDEF,"1.18 fold enrichment (6-mer frequency, TF over GST control)"
same,binding signal,ETV7,"1.18 fold enrichment (6-mer frequency, TF over GST control)"
same,binding signal,ELF5,"1.13 fold enrichment (6-mer frequency, TF over GST control)"
same,binding signal,ETV3,"1.12 fold enrichment (6-mer frequency, TF over GST control)"
same,binding signal,ETV6,"1.15 fold enrichment (6-mer frequency, TF over GST control)"
